In all, about 52,000 compounds went through this assay and about 4,300 (8.3%) were called active. What follows is part of a selection rich in actives, with near analogues and random picks from the rest. Unmarked numbers belong to inactive results. Rule as the data show it: active = survival mostly below about 52% (no sharp cut-off); inactive = mostly above about 56%.
These molecules were tested on DeltatarO mutant (assay: S. aureus survival, RN4220 and DeltatarO strains – OD600, teichoic acid synthesis inhibitors, primary screen (AID 463173)). Conditions: S. aureus RN4220 wild type/DeltatarO growth, OD600, 18 h, hits give low values, screened at 18.75 µg/mL (by protocol).

| Structure (SMILES) | survival |
| --- | --- |
| CCCSc1nc2sc3c(c2c(=O)n1-c1cccc(Br)c1)CC(C)(C)OC3 | 61% |
| CCOC(=O)c1cnc2cc(C(F)(F)F)ccc2c1Nc1ccc(F)cc1F | 2% (active) |
| CCc1ccccc1NC(=O)CN(Cc1ccccc1)S(=O)(=O)c1ccc2nc(C)sc2c1 | 102% |
| CCCCn1c(=O)nc2n(-c3ccc(F)cc3)c3ccccc3cc-2c1=O | 41% (active) |
| Cc1nc2ccccn2c(=O)c1NC(=O)c1ccc(C(F)(F)F)cc1 | 0% (active) |
| COc1ccc(CC(=O)Nc2ccc(-c3nc4ccccc4s3)cc2Cl)cc1 | 69% |
| CCOC(=O)c1scc(-c2ccc(C)cc2)c1S(=O)(=O)N1CCN(c2ccccc2)CC1 | 73% |
| O=S(=O)(c1ccccc1)N1CCC(O)(c2ccccc2)C2CCCCC21 (centres undefined) | 73% |
| Cc1ccc(CNc2ncnc3c2cnn3-c2ccc(C)cc2C)cc1 | 77% |
| CCOc1ccc(-c2nonc2NC(=O)c2ccc(C)cc2)cc1OCC | 100% |
| CCOc1cc(C(=O)OCc2cc(=O)n3nc(C4CC4)sc3n2)cc(OCC)c1OCC | 79% |
| O=C(Nc1cccc(OCc2cc(=O)n3ccccc3n2)c1)Nc1cccc(C(F)(F)F)c1 | -4% (active) |
| COc1cccc(-c2nc(S(=O)(=O)c3ccccc3)c(N3CCCCC3)o2)c1 | 61% |
| COc1ccc(NC(=O)NC2COc3ccccc3C2)c(OC)c1 (centres undefined) | 98% |
| COc1ccc(Nc2c(-c3ccccn3)nc3ccc(Cl)cn23)cc1 | 93% |
| CCOC(=O)c1c(NC(=O)c2ccc(OC)c(OC)c2)sc2c1CCCCC2 | 58% |
| CN(C)c1ccc(NC(=O)CSC2=Nc3ccccc3C3=NC(CCC(=O)NCc4cccs4)C(=O)N23)cc1 (centres undefined) | 75% |
| COc1cc(OC)c(OC)cc1CN1CCc2nc(N3CCN(C)CC3)ncc2C1 | 84% |
| Cc1ccc(NC(=O)CCNS(=O)(=O)c2ccc3c(c2)CCCC(=O)N3)cc1 | 77% |
| CCCCNC(=O)CCn1c(=O)c2cccn2c2ccc(F)cc21 | 41% (active) |
| COCCn1c(C)cc(O)c(C(c2ccccc2)N2CCN(c3ccccc3)CC2)c1=O (centres undefined) | 49% |
| COCCCNC(=O)c1ccc2c(c1)NC(=O)C(C(C)C)N2 (centres undefined) | 57% |
| COc1ccccc1-c1cc2nc(C)c(CCC(=O)Nc3cc(C)ccc3C)c(C)n2n1 | 60% |
| N#Cc1cnc(SCc2ccccc2)nc1N | 39% (active) |

| Structure (SMILES) | survival |
| --- | --- |
| O=C(NCCc1ccc(Cl)cc1)C1CCN(c2ncnc3c2nc2n3CCCCC2)CC1 | 89% |
| CS(=O)(=O)N1CCc2cc(C(=O)N3CCN(c4cccc(Cl)c4)CC3)ccc21 | 49% |
| O=c1[nH]c2ccc(S(=O)(=O)Nc3cc(Cl)ccc3O)cc2o1 | 86% |
| COc1ccc(Cl)cc1NC(=O)c1cnc(N2CCCCC2)c2ccccc12 | 78% |
| Cc1ccc(NC(=O)Cn2c(=O)n(Cc3nc(-c4ccccc4)no3)c(=O)c3cc4c(cc32)OCO4)c(C)c1 | 62% |
| CCCCNS(=O)(=O)c1ccc(N2CCCCS2(=O)=O)cc1 | 66% |
| N#C/C(=C\c1ccc(F)cc1)C(=O)NCC1CCCO1 (centres undefined) | 68% |
| CN(C)c1ccc(CN(CC2CCCO2)C(=O)COc2ccc(Cl)cc2)cc1 (centres undefined) | 59% |
| Cc1c(-c2nsc(NC(=O)c3cccs3)n2)nnn1-c1ccc(Br)cc1 | 77% |
| COc1ccc(C(=O)NCc2ccc3c(c2)CCN3C(=O)c2cccc(C)c2)cc1OC | 119% |
| O=C(Nc1ccc(-n2nncc2-c2ccccc2)cc1)c1cccc(F)c1 | 129% |
| Cc1ccc(Cl)cc1NCc1nnc2n1CCCCC2 | 101% |
| COc1cccc2c1Oc1ncccc1N(C(=O)CCC(=O)NCc1ccc(C)cc1)C2 | 81% |
| CCn1c2ccccc2c2cc(NC(=O)COC)ccc21 | 43% (active) |
| CCN(c1cc(C)cc(C)c1)S(=O)(=O)c1nnc(NC(=O)c2ccco2)s1 | 52% |
| CC(C)Oc1ccc(CNC(=O)c2ccccc2NC(=O)c2nsc3ccccc23)cc1 | 122% |
| COc1ccc(NC(=O)c2cn(-c3ccccc3)nc2-c2ccc(C)cc2)cc1 | 63% |
| COc1cc(NC(=O)CSc2nc3nc(C)c(Cc4ccccc4)c(C)n3n2)cc(OC)c1 | 112% |
| COc1ccc(CCNC(=O)c2cc3c(-c4ccccc4F)nn(C)c3s2)c(OC)c1 | 85% |
| Cc1ccc(C)c(N2CCN(C(=O)NCc3noc4ccccc34)CC2)c1 | 51% |
| Cc1ccccc1Cn1c(CCCNC(=O)C2CCCCC2)nc2ccccc21 | 90% |
| COc1cc2c(-c3cc(Br)ccc3O)nc3c(c(C)nn3-c3ccccc3)c2cc1OC | 77% |
| Cc1ccc(C)c(N(C)C(=O)c2cc3c(s2)-c2ccccc2OC3)c1 | -3% (active) |
| Cc1ccc(OCC(=O)Nc2ccc(OCc3cc(=O)n4cccc(C)c4n3)cc2)cc1C | -5% (active) |

| Structure (SMILES) | survival |
| --- | --- |
| Cc1cccc(-n2c3c(cc(-c4nc(-c5ccc(Cl)cc5)cs4)c2=O)C(=O)CC(C)(C)C3)c1 | 62% (active) |
| COc1ccc(C(=O)Nc2c(C(=O)c3ccccc3)oc3ccccc23)cc1 | 72% |
| CCOc1ccc(CNC(=O)c2ccc3c(c2)sc2nc(-c4ccccc4)cn23)cc1 | 74% |
| COc1ccc(CCNC(=O)CCn2c(=O)c3ccccc3n(Cc3c(C)cc(C)cc3C)c2=O)cc1OC | 89% |
| COc1ccc(Br)cc1CNC(=O)c1cc(=O)[nH]c2ccc(S(=O)(=O)N3CCCCC3)cc12 | 84% |
| CCOc1ccccc1NC(=O)c1ccc2c(Cl)c3c(nc2c1)CCCC3 | 35% (active) |
| CCCNC(=O)c1ccc2c(c1)sc1nc(-c3ccc(C)cc3)cn12 | 89% |
| Cc1ccccc1NS(=O)(=O)c1ccc2[nH]c3c(c2c1)CCCCC3 | 89% |
| Cc1ccc2nc(-c3ccco3)c(Nc3ccc4c(c3)OCCO4)n2c1 | 67% |
| COc1cccc(OCc2cc(=O)n3c(-c4ccccc4)csc3n2)c1 | 74% |
| CCOC(=O)CCC(=O)Nc1nnc2n1CCS2 | 66% |
| Cc1cccc(S(=O)(=O)c2cn(Cc3ccc(F)cc3)c3cc(N4CCCCC4)c(F)cc3c2=O)c1 | -2% (active) |
| Cc1ccc(-c2cn3c(n2)sc2cc(C(=O)NCCCc4ccccc4)ccc23)c(C)c1 | 48% |
| CCOc1ccccc1C1CC(=O)Nc2c1c(=O)n(C)c1ncnn21 (centres undefined) | 164% |
| Cc1cccc(C)c1NC(=O)CCCn1c(=O)c2cccn2c2ccccc21 | 55% |
| CCC(C(=O)Nc1cc(F)ccc1F)n1nc(-c2cc(C)ccc2C)ccc1=O (centres undefined) | 38% (active) |
| O=C(CSc1nc(Nc2ccc(F)c(F)c2)c2ccccc2n1)c1ccc(Cl)cc1 | 101% |
| COc1ccc2c(c1)CC(C(=O)NCCN1CCN(c3ccccc3F)CC1)CO2 (centres undefined) | 47% (active) |
| O=C(CSc1nc2ccccc2nc1Cc1ccc(Cl)cc1)Nc1ccc2c(c1)OCO2 | 71% |
| Cc1cccc(-c2noc(-c3ccc(N4CCOCC4)c([N+](=O)[O-])c3)n2)c1 | 67% |
| CCN(CC)CCN(C(=O)c1ccco1)c1nc2ccc(Cl)cc2s1 | 66% |
| COc1ccc(CNc2nc3ccccc3c3nc(-c4ccccc4)nn23)cc1 | 35% (active) |
| COc1cc(-c2cc(OC)c3c(C)oc(C)c3c(=O)c2)ccc1OC(=O)c1ccc(C)cc1 | 88% |
| Cc1ccc(S(=O)(=O)N(CC(=O)Nc2cccnc2)c2cc(Cl)ccc2C)cc1 | 78% |

| Structure (SMILES) | survival |
| --- | --- |
| CCCN1C(=O)c2ccccc2NC1c1cc(OC)c(OC)c(OC)c1 (centres undefined) | 96% |
| O=C(NCCc1ccncc1)Nc1c[nH]c2ccccc2c1=O | 89% |
| Cc1ccc(S(=O)(=O)c2cn(CC(=O)Nc3ccc4c(c3)OCO4)c3ccc(F)cc3c2=O)cc1 | 69% |
| COC(=O)c1cccc(NC(=O)c2nsc3ccccc23)c1 | -1% (active) |
| Cc1cc(C)c(S(=O)(=O)NCC(c2ccco2)N2CCOCC2)c(C)c1 (centres undefined) | 89% |
| Cc1ccc(S(=O)(=O)Nc2cccc(-c3cn4cccc(C)c4n3)c2)c(C)c1 | 75% |
| COc1ccc(-c2nnc(SCC(=O)Nc3cccc(Cl)c3C)nc2-c2ccc(OC)cc2)cc1 | 89% |
| COc1cccc(NC(=O)c2c(C)nn(-c3cccc(C)c3)c2-n2cccc2)c1 | 8% (active) |
| Cc1ccc(S(=O)(=O)Cc2ccc(C(=O)N3CCN(c4cccc(Cl)c4)CC3)o2)cc1 | 75% |
| COc1ccc2c(c1)CC(C(=O)Nc1ccc(Br)c(C)c1)CO2 (centres undefined) | 70% |
| CCn1c2ccccc2c2cc(NC(=O)COc3ccc(C)c(C)c3)ccc21 | 119% |
| Clc1ccc(CN2CCN(c3ncnc4sc5c(c34)CCCC5)CC2)cc1Cl | 107% |
| C=C(C)Cn1c(=O)c2c(nc3n2CCN3c2cc(C)cc(C)c2)n(C)c1=O | 81% |
| O=C(Cn1c(SCC(=O)Nc2ccc(F)cc2)nc2ccccc21)NCc1ccc(F)cc1 | 91% |
| COc1ccccc1NC(=O)C1=C(C)Nc2ncnn2C1c1cccn1C (centres undefined) | 8% (active) |
| COc1ccccc1-c1cc(C(F)(F)F)nc(S(=O)(=O)CCCC(=O)Nc2cc(OC)c(OC)c(OC)c2)n1 | 134% |
| CCOC(=O)c1sc2nc(C)n(CC(=O)Nc3cccc(Cl)c3)c(=O)c2c1C | 71% |
| Cn1c(C(C(=O)NCC2CCCO2)N(Cc2ccc(F)cc2)C(=O)Cn2nnc3ccccc32)nc2ccccc21 (centres undefined) | 95% |
| CCN(C(=O)CSc1nc2ccccc2nc1Cc1cccc(OC)c1)c1cccc(C)c1 | 0% (active) |
| Clc1ccc(C(c2ccccc2)c2c[nH]c3ccccc23)s1 (centres undefined) | -3% (active) |
| COc1ccc(C)cc1Nc1cc(C)nc(C)n1 | 66% |
| COc1cccc(CNC(=O)c2cc(S(=O)(=O)N3CCCCC3)cn2C)c1 | 0% (active) |

Source: PubChem BioAssay AID463173 (ICCB-Longwood Screening Facility, Harvard Medical School, 2010)
